Measurements from the supplement of paper PMC11732987, “Enantioselective OTUD7B fragment discovery through chemoproteomics screening and high-throughput optimisation” (Communications Chemistry, 2025).

What was measured:
Assay in all cases: log2 ratio of Biotin-Ahx-Ub-VS probe labelling (fragment/DMSO); higher = less target engagement (more negative = stronger competition), active = hit call of the paper (q ≤ 0.05, log2 ratio ≤ -1)
Details in all cases: compound concentration: 200 uM; treatment time: 3 h
USP34 = USP34 (UniProt Q70CQ2)
Chain of USP34 (Q70CQ2 whole entry, the tested form may be a part): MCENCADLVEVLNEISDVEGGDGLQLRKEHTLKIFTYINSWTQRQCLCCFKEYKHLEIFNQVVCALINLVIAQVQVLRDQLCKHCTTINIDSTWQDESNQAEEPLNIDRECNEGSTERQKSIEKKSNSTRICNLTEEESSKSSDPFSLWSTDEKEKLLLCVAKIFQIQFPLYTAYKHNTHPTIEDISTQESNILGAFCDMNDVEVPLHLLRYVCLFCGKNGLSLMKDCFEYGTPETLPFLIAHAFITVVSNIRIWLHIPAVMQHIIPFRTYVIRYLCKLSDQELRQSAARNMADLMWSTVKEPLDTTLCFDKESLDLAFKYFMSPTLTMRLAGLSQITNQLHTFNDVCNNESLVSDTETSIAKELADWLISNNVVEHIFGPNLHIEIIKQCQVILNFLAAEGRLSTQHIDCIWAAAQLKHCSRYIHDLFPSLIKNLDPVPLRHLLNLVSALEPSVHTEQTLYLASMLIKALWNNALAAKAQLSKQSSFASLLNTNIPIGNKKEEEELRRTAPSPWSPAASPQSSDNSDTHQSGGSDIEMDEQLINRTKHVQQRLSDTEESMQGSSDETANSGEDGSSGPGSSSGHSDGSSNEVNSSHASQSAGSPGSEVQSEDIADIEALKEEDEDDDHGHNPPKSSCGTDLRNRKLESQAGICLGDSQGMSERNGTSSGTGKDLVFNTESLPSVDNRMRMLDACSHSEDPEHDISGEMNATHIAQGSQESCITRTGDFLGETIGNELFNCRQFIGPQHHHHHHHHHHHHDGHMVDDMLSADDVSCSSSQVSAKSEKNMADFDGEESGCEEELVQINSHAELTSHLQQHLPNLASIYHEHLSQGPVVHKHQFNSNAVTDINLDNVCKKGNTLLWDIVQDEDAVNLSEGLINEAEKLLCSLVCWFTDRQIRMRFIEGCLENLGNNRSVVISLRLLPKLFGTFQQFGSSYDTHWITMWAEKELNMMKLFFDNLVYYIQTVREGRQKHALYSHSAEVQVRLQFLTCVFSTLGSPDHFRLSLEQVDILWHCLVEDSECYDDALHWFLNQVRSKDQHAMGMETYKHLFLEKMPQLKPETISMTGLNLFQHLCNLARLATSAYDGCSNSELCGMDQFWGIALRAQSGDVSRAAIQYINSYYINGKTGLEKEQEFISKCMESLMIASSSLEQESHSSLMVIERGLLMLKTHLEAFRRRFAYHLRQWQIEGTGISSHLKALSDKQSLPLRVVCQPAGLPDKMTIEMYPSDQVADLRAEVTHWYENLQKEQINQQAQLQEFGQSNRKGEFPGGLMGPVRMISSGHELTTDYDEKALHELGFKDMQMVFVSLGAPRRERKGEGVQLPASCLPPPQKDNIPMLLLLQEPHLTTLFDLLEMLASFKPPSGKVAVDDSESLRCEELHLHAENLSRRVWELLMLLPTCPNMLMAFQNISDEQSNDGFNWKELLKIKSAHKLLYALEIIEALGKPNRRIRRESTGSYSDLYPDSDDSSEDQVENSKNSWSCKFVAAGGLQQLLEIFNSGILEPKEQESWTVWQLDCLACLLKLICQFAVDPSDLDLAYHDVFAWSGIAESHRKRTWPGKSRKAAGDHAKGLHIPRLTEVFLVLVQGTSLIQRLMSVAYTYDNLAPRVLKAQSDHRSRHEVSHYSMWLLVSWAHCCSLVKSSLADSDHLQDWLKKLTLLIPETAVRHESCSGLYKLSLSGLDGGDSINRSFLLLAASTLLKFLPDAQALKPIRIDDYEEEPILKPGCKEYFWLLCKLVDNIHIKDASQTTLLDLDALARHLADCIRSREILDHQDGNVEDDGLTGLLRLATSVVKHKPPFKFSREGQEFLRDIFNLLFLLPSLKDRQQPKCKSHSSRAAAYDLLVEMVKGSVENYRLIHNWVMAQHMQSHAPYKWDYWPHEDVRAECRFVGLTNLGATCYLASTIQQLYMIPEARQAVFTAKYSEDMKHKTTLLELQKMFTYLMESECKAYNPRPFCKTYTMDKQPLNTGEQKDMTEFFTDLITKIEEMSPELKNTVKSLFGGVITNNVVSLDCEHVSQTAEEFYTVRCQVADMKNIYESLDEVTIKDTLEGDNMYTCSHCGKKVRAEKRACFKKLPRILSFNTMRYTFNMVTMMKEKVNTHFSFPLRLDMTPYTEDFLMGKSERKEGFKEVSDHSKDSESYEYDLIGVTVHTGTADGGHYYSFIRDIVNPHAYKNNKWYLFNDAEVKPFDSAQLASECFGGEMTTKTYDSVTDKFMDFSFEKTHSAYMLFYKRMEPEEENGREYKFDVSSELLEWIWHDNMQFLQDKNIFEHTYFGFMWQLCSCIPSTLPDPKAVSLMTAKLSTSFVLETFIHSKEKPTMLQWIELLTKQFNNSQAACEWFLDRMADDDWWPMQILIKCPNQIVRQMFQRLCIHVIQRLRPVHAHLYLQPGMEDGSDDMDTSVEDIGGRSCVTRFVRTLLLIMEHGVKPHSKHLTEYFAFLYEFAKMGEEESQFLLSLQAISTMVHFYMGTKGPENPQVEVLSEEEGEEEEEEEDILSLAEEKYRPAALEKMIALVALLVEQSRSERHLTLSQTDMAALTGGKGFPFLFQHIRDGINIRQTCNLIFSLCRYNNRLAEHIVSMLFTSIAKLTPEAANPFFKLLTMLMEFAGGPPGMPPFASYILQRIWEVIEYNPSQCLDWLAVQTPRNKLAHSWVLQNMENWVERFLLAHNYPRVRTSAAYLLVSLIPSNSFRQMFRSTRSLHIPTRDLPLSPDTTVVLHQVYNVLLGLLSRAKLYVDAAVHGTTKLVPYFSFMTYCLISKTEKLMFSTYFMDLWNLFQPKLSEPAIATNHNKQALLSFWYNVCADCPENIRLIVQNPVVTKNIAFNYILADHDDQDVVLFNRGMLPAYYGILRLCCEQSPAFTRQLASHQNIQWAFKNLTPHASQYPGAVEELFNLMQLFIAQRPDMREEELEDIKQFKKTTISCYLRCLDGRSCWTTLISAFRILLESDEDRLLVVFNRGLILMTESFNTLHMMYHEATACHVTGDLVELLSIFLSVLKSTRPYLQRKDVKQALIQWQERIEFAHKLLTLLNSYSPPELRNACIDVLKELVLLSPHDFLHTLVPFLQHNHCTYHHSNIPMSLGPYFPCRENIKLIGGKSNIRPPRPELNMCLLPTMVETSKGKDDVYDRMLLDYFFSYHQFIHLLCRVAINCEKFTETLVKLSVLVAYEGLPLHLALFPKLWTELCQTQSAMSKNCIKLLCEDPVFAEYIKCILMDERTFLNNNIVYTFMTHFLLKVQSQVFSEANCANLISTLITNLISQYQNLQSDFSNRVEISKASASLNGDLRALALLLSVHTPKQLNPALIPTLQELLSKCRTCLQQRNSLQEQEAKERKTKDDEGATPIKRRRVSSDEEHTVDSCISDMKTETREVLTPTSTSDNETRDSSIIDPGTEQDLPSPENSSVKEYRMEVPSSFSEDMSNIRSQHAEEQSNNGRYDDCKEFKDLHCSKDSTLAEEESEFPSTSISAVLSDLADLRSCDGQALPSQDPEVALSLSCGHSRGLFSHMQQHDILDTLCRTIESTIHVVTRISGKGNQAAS
Procedure, shortened: (§1)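 Global-median-normalised Spectronaut label-free quantities were compared by unpaired t-test, and values are average log2 ratios of fragment over vehicle. Only proteins with ≥2 unique peptides were used. HEK293T lysate (495 µg per sample) was treated in triplicate with fragment at 200 µM or vehicle for 3 h and then with Biotin-Ahx-Ub-VS at 0.5 µM final for 1 h. Labelled DUBs were then NeutrAvidin-enriched, digested with LysC and trypsin, and run by diaPASEF LC-MS/MS.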

USP36 = biological target: T1, USP36 (UniProt Q9P275)
T1 sequence (whole entry): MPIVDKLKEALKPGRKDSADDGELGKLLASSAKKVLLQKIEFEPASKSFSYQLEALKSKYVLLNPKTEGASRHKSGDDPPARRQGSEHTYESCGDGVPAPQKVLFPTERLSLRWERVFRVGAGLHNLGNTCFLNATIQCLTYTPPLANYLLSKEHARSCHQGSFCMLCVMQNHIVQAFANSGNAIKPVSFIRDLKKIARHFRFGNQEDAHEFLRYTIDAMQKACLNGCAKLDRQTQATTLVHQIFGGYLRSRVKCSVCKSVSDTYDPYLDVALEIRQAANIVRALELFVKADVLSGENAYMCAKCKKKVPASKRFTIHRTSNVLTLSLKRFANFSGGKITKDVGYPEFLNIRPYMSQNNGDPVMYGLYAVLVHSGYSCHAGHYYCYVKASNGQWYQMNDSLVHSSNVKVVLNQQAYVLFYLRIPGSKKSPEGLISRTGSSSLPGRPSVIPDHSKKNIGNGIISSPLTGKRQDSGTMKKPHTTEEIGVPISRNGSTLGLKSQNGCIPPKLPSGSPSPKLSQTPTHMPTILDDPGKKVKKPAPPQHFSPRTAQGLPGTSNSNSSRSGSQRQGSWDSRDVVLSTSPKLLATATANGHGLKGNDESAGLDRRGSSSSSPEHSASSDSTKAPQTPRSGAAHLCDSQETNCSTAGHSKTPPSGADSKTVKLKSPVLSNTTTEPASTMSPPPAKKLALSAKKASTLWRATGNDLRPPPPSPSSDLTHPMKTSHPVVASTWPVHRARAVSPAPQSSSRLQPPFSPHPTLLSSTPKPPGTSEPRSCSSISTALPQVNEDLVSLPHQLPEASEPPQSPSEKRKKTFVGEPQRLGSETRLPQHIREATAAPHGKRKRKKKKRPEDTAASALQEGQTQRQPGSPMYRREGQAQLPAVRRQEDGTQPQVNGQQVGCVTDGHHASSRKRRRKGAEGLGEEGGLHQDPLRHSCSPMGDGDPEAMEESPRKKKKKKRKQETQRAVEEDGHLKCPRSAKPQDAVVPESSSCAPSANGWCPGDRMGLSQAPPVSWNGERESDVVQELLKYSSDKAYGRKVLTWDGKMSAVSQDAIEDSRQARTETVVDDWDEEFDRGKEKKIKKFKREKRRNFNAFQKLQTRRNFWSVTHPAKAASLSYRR
Procedure, shortened: as §1

USP38 = biological target: T2, USP38 (UniProt Q8NB14)
T2 sequence (whole entry): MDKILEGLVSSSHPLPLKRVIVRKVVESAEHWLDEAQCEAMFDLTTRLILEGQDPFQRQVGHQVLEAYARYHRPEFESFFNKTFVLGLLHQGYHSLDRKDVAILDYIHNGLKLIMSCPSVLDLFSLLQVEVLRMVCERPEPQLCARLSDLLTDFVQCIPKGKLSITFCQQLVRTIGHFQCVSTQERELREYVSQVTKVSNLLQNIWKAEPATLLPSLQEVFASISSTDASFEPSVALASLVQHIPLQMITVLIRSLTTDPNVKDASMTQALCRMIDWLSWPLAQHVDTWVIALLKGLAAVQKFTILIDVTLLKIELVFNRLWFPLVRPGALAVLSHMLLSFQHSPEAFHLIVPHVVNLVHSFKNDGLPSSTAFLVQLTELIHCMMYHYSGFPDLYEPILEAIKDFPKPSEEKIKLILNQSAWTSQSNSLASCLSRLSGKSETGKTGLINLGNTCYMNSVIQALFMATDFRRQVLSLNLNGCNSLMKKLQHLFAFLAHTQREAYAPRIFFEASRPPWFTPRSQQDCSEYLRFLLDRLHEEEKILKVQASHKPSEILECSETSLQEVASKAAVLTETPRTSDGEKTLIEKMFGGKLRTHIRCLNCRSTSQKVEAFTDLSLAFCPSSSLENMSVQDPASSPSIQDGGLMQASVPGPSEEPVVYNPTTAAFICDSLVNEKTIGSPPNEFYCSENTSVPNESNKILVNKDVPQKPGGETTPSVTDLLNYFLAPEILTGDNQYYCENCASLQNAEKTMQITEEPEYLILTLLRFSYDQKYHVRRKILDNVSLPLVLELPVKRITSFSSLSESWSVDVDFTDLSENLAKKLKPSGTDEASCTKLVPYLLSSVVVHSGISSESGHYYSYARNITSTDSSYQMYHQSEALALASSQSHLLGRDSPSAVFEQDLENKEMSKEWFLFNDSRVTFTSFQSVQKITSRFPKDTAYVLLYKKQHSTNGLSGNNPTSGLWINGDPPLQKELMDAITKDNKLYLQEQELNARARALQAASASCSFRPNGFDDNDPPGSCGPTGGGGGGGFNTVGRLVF
Procedure, shortened: as §1

USP39 = biological target: T3, USP39 (UniProt Q53GS9)
T3 sequence (whole entry): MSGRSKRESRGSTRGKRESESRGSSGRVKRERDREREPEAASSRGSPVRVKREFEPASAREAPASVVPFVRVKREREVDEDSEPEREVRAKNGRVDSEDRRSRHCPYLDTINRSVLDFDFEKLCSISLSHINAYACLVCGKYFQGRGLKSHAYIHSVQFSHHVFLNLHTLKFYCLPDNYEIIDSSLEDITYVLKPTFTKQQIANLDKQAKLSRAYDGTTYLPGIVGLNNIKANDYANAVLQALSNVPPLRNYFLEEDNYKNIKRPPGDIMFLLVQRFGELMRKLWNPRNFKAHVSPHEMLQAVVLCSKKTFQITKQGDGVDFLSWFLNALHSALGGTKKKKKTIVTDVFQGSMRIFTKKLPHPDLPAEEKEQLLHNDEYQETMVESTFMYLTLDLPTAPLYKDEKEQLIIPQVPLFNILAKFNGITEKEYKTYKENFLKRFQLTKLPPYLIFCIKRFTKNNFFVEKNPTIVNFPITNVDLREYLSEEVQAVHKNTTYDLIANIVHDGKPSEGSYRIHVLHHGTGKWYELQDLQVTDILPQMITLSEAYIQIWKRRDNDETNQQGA
Procedure, shortened: as §1

USP4 = biological target: T4, USP4 (UniProt Q13107)
T4 sequence (whole entry): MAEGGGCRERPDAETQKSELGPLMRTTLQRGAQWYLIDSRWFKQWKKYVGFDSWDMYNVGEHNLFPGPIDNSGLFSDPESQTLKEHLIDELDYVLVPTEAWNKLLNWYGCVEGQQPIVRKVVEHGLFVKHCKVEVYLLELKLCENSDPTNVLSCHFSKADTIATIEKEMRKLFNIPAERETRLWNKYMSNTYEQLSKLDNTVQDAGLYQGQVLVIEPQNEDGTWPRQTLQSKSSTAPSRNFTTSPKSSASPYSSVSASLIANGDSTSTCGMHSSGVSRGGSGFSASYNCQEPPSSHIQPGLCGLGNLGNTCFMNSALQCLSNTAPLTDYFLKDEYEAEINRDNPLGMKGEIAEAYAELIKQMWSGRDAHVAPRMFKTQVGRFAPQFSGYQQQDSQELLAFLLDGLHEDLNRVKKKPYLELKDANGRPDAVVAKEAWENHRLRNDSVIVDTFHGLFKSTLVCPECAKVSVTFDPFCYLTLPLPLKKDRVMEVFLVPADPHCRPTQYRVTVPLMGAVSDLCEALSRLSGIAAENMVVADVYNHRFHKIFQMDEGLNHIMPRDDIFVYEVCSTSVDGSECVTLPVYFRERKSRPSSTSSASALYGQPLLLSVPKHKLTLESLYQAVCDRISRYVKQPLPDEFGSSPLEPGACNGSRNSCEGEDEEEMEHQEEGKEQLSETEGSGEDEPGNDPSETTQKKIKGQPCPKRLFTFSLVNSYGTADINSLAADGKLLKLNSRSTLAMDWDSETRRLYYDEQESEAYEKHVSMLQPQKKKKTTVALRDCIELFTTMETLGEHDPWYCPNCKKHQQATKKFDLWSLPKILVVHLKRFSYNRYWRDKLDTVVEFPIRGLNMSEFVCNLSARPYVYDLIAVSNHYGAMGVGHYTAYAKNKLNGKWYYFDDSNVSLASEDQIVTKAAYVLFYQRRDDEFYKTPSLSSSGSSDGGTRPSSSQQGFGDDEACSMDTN
Procedure, shortened: as §1

Measured: log2 ratio of Biotin-Ahx-Ub-VS probe labelling

O=C(CCl)Nc1ccc2c(c1)OC(F)(F)O2
inactive: USP34 -0.119 | USP36 0.029 | USP38 0.122 | USP39 0.433 | USP4 0.0436
